Out of some 2,300 compounds screened, about 1,000 (43%) were called active. The rule behind the calls is not given here. So high a share suggests a set chosen from earlier hits. The list shows a part of the results. Results with a measured potency or affinity are listed apart.

A short description of the assay: PhoP regulon inhibitor project modified counter assay, GFP fluorescence readout, dose response (AID 1985). The note with it: S. Typhi, 4 h; series mostly up to 150 µM.
Take `Cc1cc(C(=O)Cn2cncn2)c(C)n1CCc1ccc(F)cc1`: the result was inactive.
To `COc1ccc(Cl)cc1NC(=O)CCN1CCOCC1` belongs “inactive”; to `O=C(CCN1CCOCC1)Nc1ccccc1`, “inactive”; to `CCCNC(=O)COc1ncnc2sc(C)c(C)c12`, “inactive”.
`Cc1cc(C)cc(N(C(=O)CNC(=O)c2cccs2)C(C(=O)NC2CCCC2)c2cccnc2)c1` (stereo not given): the compound was called inactive.
Turning to `Cc1c(C2(O)C(=O)Nc3ccc(F)cc32)c(=O)n(-c2ccccc2)n1C` (stereo not given), the call was inactive.
On to `C=CCOC(=O)C1=C(C)NC2(O)c3ccccc3C(=O)C12O` (stereo not given), for which the compound was classed as inactive.
To `N#C/C(=C\c1ccc(O)c(O)c1)C(=O)NCc1ccccc1` belongs “inactive”; to `CCc1nn(CCCN2CCN(c3cccc(Cl)c3)CC2)c(=O)n1CCOc1ccccc1`, “inactive”.
As to `Cc1c(C)n(C)c2ccc(C(=O)NCCCN3CCCC3)cc12`, the call was inactive.
`Cn1c(CN2CCCC2)nc2cc(NC(=O)COc3ccc(Cl)cc3)ccc21`: the call was inactive.
As to `CC1CCN(CCCCOc2ccc(Cl)cc2)CC1`, the compound was called inactive.
As for `Cc1ccc(-c2nnc3sc(-c4ccncc4)nn23)cc1`, the result was inactive.
With `COc1ccc(C2C(C(=O)N3CCC4(CC3)OCCO4)CC(=O)N2c2ccc(OC)cc2)cc1` (stereo not given), the call was inactive.
Turning to `O=C(c1ccc2c(c1)[nH]c(=S)n1c3ccccc3nc21)N1CCN(c2cccc(Cl)c2)CC1`, the result was inactive.
`COC(=O)Cc1ccc(NC(=S)NCc2ccc(Cl)cc2)cc1`: the compound was classed as inactive.
Regarding `Cc1ccc(C)c(SCC(=O)Nc2ccc(S(=O)(=O)Nc3ncccn3)cc2)c1`, the call was inactive.
In the case of `CCNC(=S)Nc1cccc(S(=O)(=O)Nc2ccccc2OC)c1` it was “inactive”.
In the case of `O=S(=O)(Nc1ncccn1)c1ccc(NC(=S)Nc2ccccc2Cl)cc1` it was “inactive”; in that of `COc1cc(NS(=O)(=O)c2ccc(NC(=S)Nc3ccccc3)cc2)nc(OC)n1`, “inactive”.
`NC(N)=NC(N)=Nc1cccc2ccccc12`: the compound was called inactive.
Regarding `CCNC(=O)c1ccc(C2SCC(=O)N2CCc2ccccc2)cc1` (stereo not given), the outcome was inactive.
Take `COc1cccc(NC(=O)COC(=O)Cc2ccccc2[N+](=O)[O-])c1`: the compound was called inactive.
As to `COc1ccc(NC(=O)CN(C)S(=O)(=O)c2ccc(Cl)cc2)cc1Cl`, the call was inactive.
Take `Oc1ccccc1N=Cc1c(O)ccc2oc3c(c12)CCCC3`: the call was inactive.
In the case of `CC(=O)NCc1ccc(C(=O)CSc2nnc(-c3ccncc3)n2Cc2ccccc2)o1` it was “inactive”.
As for `Cc1[nH]c2ccccc2c1/C=N/Nc1nc2ccccc2[nH]1`, the result was inactive.
To `O=C(CN(CCc1ccccc1)C(=O)CNS(=O)(=O)c1ccc(F)cc1)NCC1CCCO1` (stereo not given) belongs “inactive”; to `COc1ccc(/C=N/NC(=O)c2ccc3c(c2)OCO3)cc1`, “inactive”.
In the case of `OCn1ncn(-c2ccccc2)c1=S`, the outcome was inactive.
With `CCN(CC)/C(N)=N/c1nc(C)cc(C)n1`, the outcome was inactive.
To `c1ccc(-c2nnc(-c3c[nH]c4ccccc34)nc2-c2ccccc2)cc1` belongs “inactive”.
`COC(=O)c1ccc(S(=O)(=O)N2CCC(c3nc4ccccc4o3)CC2)cc1`: the compound was called inactive.
For `Cc1cc(N2CCN(C3CCCCC3)CC2)nc2cccc(O)c12`, the result was inactive.
In the case of `O=C(CN1C2=NCCCN2c2ccccc21)c1ccc2c(c1)OCO2` it was “inactive”; in that of `O=C(CN1C2=NCCCN2c2ccccc21)c1ccc([N+](=O)[O-])cc1`, “inactive”; in that of `CC(C)N=C1NN=C(c2ccc(F)cc2)CS1`, “inactive”.
On to `COc1ccc(Cn2c(=N)c(C(=O)NCC3CCCO3)cc3c(=O)n4ccccc4nc32)cc1` (stereo not given), for which the outcome was inactive.
On to `COc1ccc(Nc2nc(NCC3CCCO3)c3ccccc3n2)c(OC)c1` (stereo not given), for which the compound was classed as inactive.
On to `COc1ccc(CCn2c(=N)c(C(=O)NCC3CCCO3)cc3c(=O)n4ccccc4nc32)cc1` (stereo not given), for which the compound was classed as inactive.
As for `Cc1cccn2c(=O)c3cc(C(=O)NCC4CCCO4)c(=N)n(C4CCCC4)c3nc12` (stereo not given), the result was inactive.
On to `Cn1cc(S(=O)(=O)NCC2CCCO2)c(=O)n(C)c1=O` (stereo not given), for which the compound was called inactive.
As for `COc1ccccc1Nc1nc(NCC2CCCO2)c2ccccc2n1` (stereo not given), the outcome was inactive.
As to `COc1ccc(Nc2nnc(SCC3CCCO3)s2)cc1` (stereo not given), the result was inactive.
Take `CCN(CC)S(=O)(=O)c1cc(NC(=O)C2Cc3ccccc3C(=O)O2)ccc1C` (stereo not given): the call was inactive.
Regarding `O=C1CSC(=S)N1c1cccnc1`, the compound was called inactive.
Take `Cc1cccc(N2C(=O)CS/C2=N\NC(=O)c2ccc(Br)cc2)c1C`: the result was inactive.
For the compound `Cc1c(C(=O)O)sc(=S)n1-c1ccc(Cl)cc1`, the result was inactive.
As to `O=C1c2ccc3c4c(ccc(c24)C(=O)N1c1cccc(O)c1)C(=O)N(c1cccc(O)c1)C3=O`, the outcome was inactive.
For the compound `Cc1nn(C)c(C)c1NC(=O)c1ccc(S(=O)(=O)N(C)C)cc1`, the compound was called inactive.
With `COc1ccc(CCNC(=O)Cn2c(=O)n(CC3CCCO3)c(=O)c3ccccc32)cc1OC` (stereo not given), the compound was called inactive.
Regarding `O=C(CSCc1ccccc1)Nc1cccc(C(=O)Nc2ccc(C(=O)O)cc2)c1`, the call was inactive.
For the compound `O=C(Nc1ccc(F)cc1)c1ccc2snnc2c1`, the result was inactive.
`CC(C)[C@@H](C(=O)NC1CCCC1)N1C(=O)N2CCc3c([nH]c4ccccc34)[C@@]2(C)C1=O`: the compound was classed as inactive.
`[O-][n+]1onc2c1CCc1[nH]c(-c3ccccc3)nc1-2`: the outcome was inactive.
`COc1ccc(C(=O)Oc2ccc(/C=N/O)cc2)cc1`: the compound was classed as inactive.
With `COc1ccc(NC(=O)C(Cc2ccccc2)n2cccc2)cc1` (stereo not given), the call was inactive.
For `COc1cc(/C=C/C(=O)O)cc2c1OCCO2`, the call was inactive.
`CC(=O)c1cc(O)c2ccccc2c1O`: the result was inactive.
Take `CN1CCCN(S(=O)(=O)c2ccc3c(c2)OCCO3)CC1`: the outcome was inactive.
In the case of `O=C(Nc1ccc(Cl)cc1)N1CCCN(Cc2ccccc2F)C1` it was “inactive”; in that of `CCOC(=O)N1CCN(C(=S)NC(=O)c2ccc(Br)cc2)CC1`, “inactive”.
In the case of `O=C(Cn1c(=O)oc2cc(S(=O)(=O)N3CCCC3)ccc21)N1CCN(c2ccccc2F)CC1` it was “inactive”; in that of `CCN1CCN(C(=O)Nc2ccc(Cc3ccc(NC(=O)N4CCN(CC)CC4)cc3)cc2)CC1`, “inactive”; in that of `Cc1oc2c(O)c(O)ccc2c(=O)c1-c1ccccc1`, “inactive”.
With `CCCC(=O)N1CCN(c2ccc(NC(=S)NC(=O)c3cccc(C)c3)cc2)CC1`, the compound was classed as inactive.
Regarding `CCN(CC)S(=O)(=O)c1ccc(N2CCOCC2)c(C(=O)O)c1`, the call was inactive.
In the case of `CCCNC(=O)C1CCN(c2ccc(S(=O)(=O)N3CCOCC3)cc2Cl)CC1` it was “inactive”; in that of `CCOc1ccc2nc(NC(=O)C3=NNC(=O)CC3)sc2c1`, “inactive”; in that of `Cc1ccccc1Oc1ccc(Oc2ccccc2C)nn1`, “inactive”.

The values above are taken from PubChem BioAssay AID1985 (Southern Research Specialized Biocontainment Screening …, 2009).
